Source: PubChem BioAssay (NCATS)
Unmarked numbers belong to inactive results. Inconclusive results are not listed. The source made the active and inactive calls. Unless noted, the call rests on the fitted dose curve; in most records, active means well fitted curve in either direction with a large enough effect (not every such curve was filed as active); inconclusive means small, poorly fitted or top-dose-only effect, or another doubt; inactive means flat fitted curve, though single readings scatter.

What was measured:
[1] = molecular target: Lysosomal acid glucosylceramidase (Homo sapiens) (UniProt P04062); assay: Glucocerebrosidase-p2 (AID 348; in the data active means potency below about 10 µM; further: potency means the concentration at half of the fitted maximal effect); conditions: purified GBA, blue fluorogenic substrate, 40 min
Summary of the method: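 Normal human glucocerebrosidase (0.2 nM) with blue fluorogenic substrate (80 uM final) in citrate/phosphate pH 5.9 with 10mM sodium taurocholate, 0.01% tween-20; 40 min RT, NaOH/glycine stop; fluorescence Ex 365/Em 440; AC50 from a titration from 0.6 nM upwards.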

[2] = AP1 Signaling Pathway (AID 357); conditions: ME-180 AP-1-bla reporter, EGF-induced, beta-lactamase ratio, 5 h; at 7.69 µM (top of the series) unless noted;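 further: ME-180 reporter cells stimulated with EGF at its EC50 level; on the % scale 0 is the no-effect control and ±100 the full control effect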
Summary of the method: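 Read-out was the 460nm/530nm emission ratio (excitation 405nm) after CCF4 loading for 2.5 hours at room temperature. Cells carried an AP-1-driven beta-lactamase reporter, were stimulated with EC50 EGF plus compound for 5 hours, and AC50 values came from titrations.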

[3] = molecular target: Cytochrome P450 1A2 (Homo sapiens) (UniProt P05177); assay: p450-cyp1a2 (AID 410; calls by dose curve; further: potency means the concentration at half of the fitted maximal effect;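 on activity change, negative = inhibition: -100% = full effect of reference inhibitor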); conditions: recombinant CYP1A2, luciferin-ME demethylation, luminescence; series mostly up to 11.4 µM
Summary of the method: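 Luminescent demethylation readout: Luciferin-ME (100uM, equal to Km) turned over by 20nM CYP1A2 for 60 min at room temperature after NADPH regeneration addition, following 10 min compound preincubation. Normalization used 57 uM furafylline as full inhibition.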

[4] = Stat Signaling Pathway (AID 446); conditions: ME-180 SIE beta-lactamase reporter, IL-6 stimulated, 5 h; at 7.69 µM (top of the series) unless noted;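 further: ME-180 cervical cancer cells given 40 pM IL-6 alongside compound; SIE-controlled beta-lactamase reporter measured as 460/530 nm FRET emission ratio; on the % scale 0 is the no-effect control and ±100 the full control effect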
Summary of the method: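 Overnight-plated ME-180 cells bearing a STAT Inducible Element beta-lactamase reporter; 5 h co-exposure to compound and 40 pM IL-6; values normalized to 300 pM IL-6 and 125 nM JAK inhibitor controls.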

[5] = molecular target: Glucocorticoid receptor (Homo sapiens) (UniProt P04150); assay: GR-GFP Redistribution (AID 450;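 active means compounds whose dose series gives a full or clear partial fitted curve of increased nuclear translocation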; further: potency means the concentration at half of the fitted maximal effect); conditions: U2OS GR-GFP nuclear translocation, laser cytometry, 2 h
[6] = molecular target: Glucocorticoid receptor (Homo sapiens) (UniProt P04150); assay: GR-EFC Redistribution (AID 451; calls by dose curve; further: potency means the concentration at half of the fitted maximal effect); conditions: CHO-K1 GR-EFC translocation, beta-gal luminescence, 2 h
Summary of the method: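 Translocation of GR-ED fusion to nuclear EA restores b-gal, read by luminescence after 1 h room-temperature detection. Engineered CHO-K1 biosensor cells, 1,000/well, exposed 2 h at 37 C to titrations up to 46 uM final.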

[7] = molecular target: Mitogen-activated protein kinase 10 (Mus musculus) (UniProt Q61831); assay: JNK3 AlphaScreen Assay (AID 530); conditions: JNK3 lysate, c-Jun phosphorylation; series mostly up to 11.4 µM;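 further: kinase came from lysate of stimulated human HepG2 cells; signal reports phosphorylation of biotinylated GST-cJun 1-79 at Ser73 with 10 µM ATP; on the % scale 0 is the no-effect control and ±100 the full control effect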
Summary of the method: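 qHTS titrations with 15 min compound pre-incubation before adding ATP (10 uM final). Read-out: AlphaScreen of Ser73-phosphorylated biotin-GST-cJun using HepG2 lysate JNK3 activated by IL-1β and TNFα.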

[8] = molecular target: 3',5'-cyclic-AMP phosphodiesterase 4B (Homo sapiens) (UniProt Q07343); assay: qHTS Assay for Inhibitors of PDE-IV (AID 607; active means well fitted activation curve with a large enough effect in the main read-out, with a control signal flat, not every such curve was filed as active; further: % of control where 0% means no effect); conditions: HEK293 ACTOne CNG channel cells, membrane potential fluorescence; series mostly up to 22.9 µM
Summary of the method: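 Live HEK293 cells with a modified cyclic nucleotide-gated (CNG) channel report intracellular cAMP via membrane-potential dye fluorescence (ex 535/em 590 nm). Endogenous PDE-IV was targeted. Compounds were tested at up to 22.9 uM final; RO 20-1724 100 uM served as control.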

[9] = molecular target: Cytochrome P450 3A4 (Homo sapiens) (UniProt P08684); assay: qHTS Assay for Activators of Cytochrome P450 3A4 (AID 885; active means well fitted curve in the direction sought with a large enough effect; an effect the other way counts as inactive or inconclusive; further: nearly all actives have a fitted effect of over 65% in size); conditions: recombinant CYP3A4, Luciferin-PPXE luminescence, 60 min; series mostly up to 11.4 µM
Summary of the method: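 Using 20nM recombinant human CYP3A4 in potassium phosphate (200mM), substrate Luciferin-PPXE at 25uM, luminescent luciferin detection followed a 60-min RT NADPH reaction; data scaled to 57 uM ketoconazole.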

[10] = molecular target: Cytochrome P450 2D6 (Homo sapiens) (UniProt P10635); assay: qHTS Assay for Inhibitors and Substrates of Cytochrome P450 2D6 (AID 891; active means well fitted curve in the direction sought with a large enough effect; an effect the other way counts as inactive or inconclusive; further: potency means the concentration at half of the fitted maximal effect; nearly all actives have a fitted effect of over 60% in size); conditions: recombinant CYP2D6, luciferin-ME EGE luminescence; series mostly up to 11.4 µM
Summary of the method: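 Luminescent read-out of luciferin formed by 5 nM human CYP2D6 demethylating 30 uM Luciferin-ME EGE (Km level) over 60 min at room temperature after NADPH regeneration addition. Data normalized to full inhibition by 1.43 uM quinidine.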

[11] = molecular target: Cytochrome P450 3A4 (Homo sapiens) (UniProt P08684); assay: qHTS Assay for Inhibitors and Substrates of Cytochrome P450 3A4 (AID 884; active means well fitted curve in the direction sought with a large enough effect; an effect the other way counts as inactive or inconclusive; further: potency means the concentration at half of the fitted maximal effect; nearly all actives have a fitted effect of over 50% in size); conditions: recombinant CYP3A4, Luciferin-PPXE luminescence; series mostly up to 57.1 µM
Summary of the method: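 Luminescent readout of luciferin produced by CYP3A4 (20 nM) dealkylation of Luciferin-PPXE, 25 uM (its KM). NADPH-driven reaction ran 60 min at RT after 10 min compound preincubation; data scaled to 57 uM ketoconazole as 100% inhibition.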

[12] = molecular target: Cytochrome P450 2C19 (Homo sapiens) (UniProt P33261); assay: qHTS Assay for Inhibitors and Substrates of Cytochrome P450 2C19 (AID 899; active means well fitted curve in the direction sought with a large enough effect; an effect the other way counts as inactive or inconclusive; further: nearly all actives have a fitted effect of over 60% in size; further: potency means the concentration at half of the fitted maximal effect); conditions: recombinant CYP2C19, luciferin-H EGE luminescence; series mostly up to 11.4 µM
Summary of the method: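 Luminescence readout of luciferin formed from 10uM Luciferin-H EGE (KM level) by 5 nM CYP2C19 in 50mM KPO4. 60 min NADPH-driven reaction at 37C after 10 min compound preincubation; data scaled to 57uM ketoconazole inhibition.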

[13] = molecular target: Cytochrome P450 2C9 (Homo sapiens) (UniProt P11712); assay: qHTS Assay for Inhibitors and Substrates of Cytochrome P450 2C9 (AID 883; active means well fitted curve in the direction sought with a large enough effect; an effect the other way counts as inactive or inconclusive; further: nearly all actives have a fitted effect of over 60% in size; further: potency means the concentration at half of the fitted maximal effect; on activity change, negative = inhibition: on the % scale 0 is the no-effect control and ±100 the full control effect); conditions: recombinant CYP2C9, luciferin-H luminescence, 60 min; series mostly up to 11.4 µM
Summary of the method: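 Luminescent read-out of deoxyluciferin hydroxylation, normalized to 57uM sulphaphenazole (AC100). Reaction: 10nM enzyme, 100uM Luciferin-H (equal to KM), 25mM KPO4, 10 min compound preincubation, then 60 min with NADPH regeneration, both at 37C.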

[14] = qHTS Assay for Identification of Small Molecule Agonists for Hypoxia Response Element Signaling Pathway (AID 914; active means well fitted activation curve with a large enough effect in the signal ratio, with a control signal flat, not every such curve was filed as active; the % refers to the signal ratio; further: % of control where 0% means no effect); conditions: ME-180 (cervical carcinoma) HRE-bla reporter, beta-lactamase ratio, CoCl2, 17 h; activation: stronger effect = higher value
Summary of the method: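 Compounds in a titration series were added to ME-180 reporter cells alongside an EC50 level of CoCl2. After 17 hours, beta-lactamase activity was read as the 460nm/530nm emission ratio of CCF4, giving AC50 values.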

Chain of Glucocorticoid receptor (Homo sapiens) (P04150 whole entry, looked up, the tested form may be a part): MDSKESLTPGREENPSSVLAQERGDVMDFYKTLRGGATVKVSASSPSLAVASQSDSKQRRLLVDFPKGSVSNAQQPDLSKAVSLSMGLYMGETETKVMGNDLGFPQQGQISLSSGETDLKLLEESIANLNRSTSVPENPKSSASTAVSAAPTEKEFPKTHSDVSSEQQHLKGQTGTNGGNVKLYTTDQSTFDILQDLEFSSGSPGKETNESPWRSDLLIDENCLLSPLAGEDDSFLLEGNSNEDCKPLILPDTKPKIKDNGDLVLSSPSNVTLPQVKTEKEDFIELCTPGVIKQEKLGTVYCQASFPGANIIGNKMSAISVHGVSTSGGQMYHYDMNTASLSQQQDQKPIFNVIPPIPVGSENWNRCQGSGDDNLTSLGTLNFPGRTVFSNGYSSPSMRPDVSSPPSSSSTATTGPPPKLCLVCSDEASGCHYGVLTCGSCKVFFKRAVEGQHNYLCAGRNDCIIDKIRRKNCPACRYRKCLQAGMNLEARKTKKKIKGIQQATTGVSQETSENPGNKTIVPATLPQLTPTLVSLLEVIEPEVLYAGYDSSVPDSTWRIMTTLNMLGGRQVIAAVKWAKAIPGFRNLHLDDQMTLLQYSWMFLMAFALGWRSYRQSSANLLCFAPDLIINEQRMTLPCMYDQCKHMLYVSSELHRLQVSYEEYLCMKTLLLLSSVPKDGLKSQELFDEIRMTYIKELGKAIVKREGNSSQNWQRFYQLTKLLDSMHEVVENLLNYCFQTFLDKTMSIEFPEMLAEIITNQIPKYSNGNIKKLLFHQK
Chain of 3',5'-cyclic-AMP phosphodiesterase 4B (Homo sapiens) (Q07343 whole entry, looked up): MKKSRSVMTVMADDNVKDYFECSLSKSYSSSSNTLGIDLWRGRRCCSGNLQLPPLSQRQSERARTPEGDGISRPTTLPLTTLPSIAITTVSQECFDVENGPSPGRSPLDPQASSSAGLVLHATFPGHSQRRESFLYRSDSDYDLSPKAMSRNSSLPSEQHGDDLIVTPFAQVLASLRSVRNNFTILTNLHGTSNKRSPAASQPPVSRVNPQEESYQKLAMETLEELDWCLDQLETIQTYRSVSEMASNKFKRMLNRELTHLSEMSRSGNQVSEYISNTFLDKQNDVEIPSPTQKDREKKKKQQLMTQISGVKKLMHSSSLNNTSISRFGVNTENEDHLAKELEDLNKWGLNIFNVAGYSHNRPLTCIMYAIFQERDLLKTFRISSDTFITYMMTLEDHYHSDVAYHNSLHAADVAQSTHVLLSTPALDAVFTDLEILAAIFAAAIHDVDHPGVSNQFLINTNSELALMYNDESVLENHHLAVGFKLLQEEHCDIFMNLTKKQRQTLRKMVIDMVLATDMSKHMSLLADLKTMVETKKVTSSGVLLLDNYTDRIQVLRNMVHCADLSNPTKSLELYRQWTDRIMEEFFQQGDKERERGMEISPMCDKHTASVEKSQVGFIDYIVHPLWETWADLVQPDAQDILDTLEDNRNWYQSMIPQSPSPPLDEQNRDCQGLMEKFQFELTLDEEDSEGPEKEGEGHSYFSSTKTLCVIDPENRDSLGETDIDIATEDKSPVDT
Chain of Lysosomal acid glucosylceramidase (Homo sapiens) (P04062 whole entry, looked up): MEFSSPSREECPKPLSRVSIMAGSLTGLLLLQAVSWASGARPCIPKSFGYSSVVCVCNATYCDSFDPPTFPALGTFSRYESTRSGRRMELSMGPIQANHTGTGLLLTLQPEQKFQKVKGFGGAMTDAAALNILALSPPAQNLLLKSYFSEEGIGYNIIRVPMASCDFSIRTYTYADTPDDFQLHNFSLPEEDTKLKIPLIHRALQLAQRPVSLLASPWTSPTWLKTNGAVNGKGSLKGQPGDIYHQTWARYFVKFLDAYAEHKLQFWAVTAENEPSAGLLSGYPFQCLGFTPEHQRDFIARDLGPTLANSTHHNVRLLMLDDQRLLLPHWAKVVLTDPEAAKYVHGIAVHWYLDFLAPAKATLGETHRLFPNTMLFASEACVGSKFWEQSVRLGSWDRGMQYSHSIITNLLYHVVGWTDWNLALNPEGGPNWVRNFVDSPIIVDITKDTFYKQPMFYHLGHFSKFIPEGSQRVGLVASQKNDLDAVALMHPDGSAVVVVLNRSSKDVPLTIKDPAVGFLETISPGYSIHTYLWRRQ
Chain of Cytochrome P450 3A4 (Homo sapiens) (P08684 whole entry, looked up): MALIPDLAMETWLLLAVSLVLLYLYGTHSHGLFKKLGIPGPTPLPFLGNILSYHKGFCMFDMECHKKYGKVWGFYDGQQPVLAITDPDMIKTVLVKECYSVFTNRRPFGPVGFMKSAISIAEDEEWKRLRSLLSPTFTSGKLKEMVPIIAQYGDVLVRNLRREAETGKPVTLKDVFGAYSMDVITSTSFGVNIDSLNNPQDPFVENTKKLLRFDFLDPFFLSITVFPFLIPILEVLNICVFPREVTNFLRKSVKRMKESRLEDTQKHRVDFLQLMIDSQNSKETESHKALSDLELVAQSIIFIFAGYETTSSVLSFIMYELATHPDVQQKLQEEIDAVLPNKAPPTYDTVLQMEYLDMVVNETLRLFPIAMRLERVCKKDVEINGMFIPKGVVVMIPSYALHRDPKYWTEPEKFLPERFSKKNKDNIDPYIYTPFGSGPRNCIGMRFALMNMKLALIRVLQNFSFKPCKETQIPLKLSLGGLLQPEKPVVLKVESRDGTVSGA
Chain of Cytochrome P450 2D6 (Homo sapiens) (P10635 whole entry, looked up): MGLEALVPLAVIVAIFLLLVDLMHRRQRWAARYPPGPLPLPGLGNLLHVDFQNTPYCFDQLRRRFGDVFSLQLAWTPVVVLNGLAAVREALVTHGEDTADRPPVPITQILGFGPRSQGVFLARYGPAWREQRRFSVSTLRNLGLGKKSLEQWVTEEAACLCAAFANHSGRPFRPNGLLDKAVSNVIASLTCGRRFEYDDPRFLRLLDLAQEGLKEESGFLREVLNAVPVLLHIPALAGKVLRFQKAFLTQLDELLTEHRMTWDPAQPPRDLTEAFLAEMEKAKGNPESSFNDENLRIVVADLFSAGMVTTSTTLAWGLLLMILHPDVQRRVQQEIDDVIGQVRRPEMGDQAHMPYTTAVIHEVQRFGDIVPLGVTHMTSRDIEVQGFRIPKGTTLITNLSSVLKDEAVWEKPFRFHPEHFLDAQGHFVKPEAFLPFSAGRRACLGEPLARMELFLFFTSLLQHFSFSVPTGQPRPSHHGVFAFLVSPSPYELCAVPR
Chain of Cytochrome P450 2C9 (Homo sapiens) (P11712 whole entry, looked up): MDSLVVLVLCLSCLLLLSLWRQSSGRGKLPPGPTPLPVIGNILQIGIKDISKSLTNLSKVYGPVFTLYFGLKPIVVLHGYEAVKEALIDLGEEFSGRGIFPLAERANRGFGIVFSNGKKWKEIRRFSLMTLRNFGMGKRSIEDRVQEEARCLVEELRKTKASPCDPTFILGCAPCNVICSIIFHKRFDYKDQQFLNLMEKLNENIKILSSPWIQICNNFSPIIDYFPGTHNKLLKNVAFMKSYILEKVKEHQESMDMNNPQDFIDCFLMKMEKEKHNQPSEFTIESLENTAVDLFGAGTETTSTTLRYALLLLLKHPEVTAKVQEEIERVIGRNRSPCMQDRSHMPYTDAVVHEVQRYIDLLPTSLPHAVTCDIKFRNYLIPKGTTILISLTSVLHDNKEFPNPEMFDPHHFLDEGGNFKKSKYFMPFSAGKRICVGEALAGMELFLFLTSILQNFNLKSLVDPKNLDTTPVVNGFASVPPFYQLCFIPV
Chain of Cytochrome P450 2C19 (Homo sapiens) (P33261 whole entry, looked up): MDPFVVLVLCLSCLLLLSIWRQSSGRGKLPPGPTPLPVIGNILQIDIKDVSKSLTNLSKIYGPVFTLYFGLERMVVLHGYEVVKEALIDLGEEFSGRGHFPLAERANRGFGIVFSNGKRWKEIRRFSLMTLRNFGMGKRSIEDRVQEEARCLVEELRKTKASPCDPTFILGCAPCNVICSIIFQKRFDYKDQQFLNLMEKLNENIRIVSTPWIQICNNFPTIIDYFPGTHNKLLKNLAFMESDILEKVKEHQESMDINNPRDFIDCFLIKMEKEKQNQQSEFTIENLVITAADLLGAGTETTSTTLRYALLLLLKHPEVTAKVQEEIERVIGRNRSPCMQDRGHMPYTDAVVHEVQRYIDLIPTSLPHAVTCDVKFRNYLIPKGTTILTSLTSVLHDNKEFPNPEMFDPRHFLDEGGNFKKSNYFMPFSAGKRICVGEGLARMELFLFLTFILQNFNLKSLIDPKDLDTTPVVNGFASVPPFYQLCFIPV
Chain of Cytochrome P450 1A2 (Homo sapiens) (P05177 whole entry, looked up): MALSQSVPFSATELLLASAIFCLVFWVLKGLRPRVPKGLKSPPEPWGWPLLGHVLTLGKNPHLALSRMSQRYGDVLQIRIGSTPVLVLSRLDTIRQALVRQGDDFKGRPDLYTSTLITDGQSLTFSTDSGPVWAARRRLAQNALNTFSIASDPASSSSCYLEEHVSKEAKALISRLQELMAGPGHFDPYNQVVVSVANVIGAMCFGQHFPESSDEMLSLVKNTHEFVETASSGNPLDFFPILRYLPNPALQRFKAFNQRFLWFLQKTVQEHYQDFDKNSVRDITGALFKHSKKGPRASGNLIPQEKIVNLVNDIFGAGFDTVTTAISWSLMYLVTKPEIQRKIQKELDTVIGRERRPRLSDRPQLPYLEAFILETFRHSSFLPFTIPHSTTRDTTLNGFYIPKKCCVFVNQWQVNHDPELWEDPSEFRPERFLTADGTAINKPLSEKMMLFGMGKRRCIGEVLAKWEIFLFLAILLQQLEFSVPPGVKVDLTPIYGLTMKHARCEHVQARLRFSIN

Row | SMILES | Potency [1] | activity change, negative = inhibition [2] | Potency [3] | activity, negative = inhibition [4] | Potency [5] | Potency [6] | Potency [7] | Potency [8] | Potency [9] | Potency [10] | Potency [11] | Potency [12] | activity change, negative = inhibition [3] | Potency [13] | activation [14]
1 | c1ccc(/C(=N/Nc2nc3ccccc3s2)c2ccccn2)cc1 | > 11.4 µM | -20.5% | 3.16 µM (active) | -1.49% | > 46 µM | > 9.22 µM | inactive | inactive | inactive | – | – | – | – | – | –
2 | CN(C)CCCc1c2ccccc2nc2ccc(Cl)cc12 | > 11.4 µM | 14.2% | 3.98 µM (active) | 18.2% | > 46 µM | > 9.22 µM | inactive | inactive | – | 1.58 µM (active) | – | – | – | – | –
3 | CO[C@@H]1/C=C\O[C@@]2(C)Oc3c(C)c(O)c4c(c3C2=O)C(=N[C@H]2CC[C@H](O)O[C@@H]2C)C=C(NC(=O)/C(C)=C\C(=O)[C@@H]2C[C@@H]2[C@@H](O)[C@H](C)[C@@H](O)[C@H](C)[C@H](OC(C)=O)[C@@H]1C)C4=O | > 11.4 µM | 26.3% | inactive | -2.6% | > 46 µM | > 9.22 µM | inactive | inactive | – | – | 1.26 µM (active) | 2.51 µM (active) | – | – | –
4 | Cc1ccc(C2=Nc3ccccc3S[C@@H](c3cccc([N+](=O)[O-])c3)C2)cc1 | > 11.4 µM | -7.9% | 2 µM (active) | -8.15% | > 46 µM | > 9.22 µM | inactive | inactive | inactive | – | 3.98 µM (active) | – | – | – | –
5 | O=C(c1ccccc1)[C@H](Nc1ccc2ccccc2c1)c1ccccc1 | > 11.4 µM | 23.6% | 0.794 µM (active) | -0.0129% | > 46 µM | > 9.22 µM | inactive | inactive | inactive | – | 3.16 µM (active) | – | – | – | –
6 | Clc1ccc2c(c1)N(CCCN1CCCC13CCCCC3)c1ccccc1S2 | > 11.4 µM | 19% | – | 11.1% | > 46 µM | > 9.22 µM | inactive | inactive | – | 0.0079 µM (active) | – | – | -6.2% [at 2.29 µM] | – | –
7 | CN(C)CC(C)(C)CN1c2ccccc2Sc2ccccc21 | > 11.4 µM | 24% | inactive | 0.898% | > 46 µM | > 9.22 µM | inactive | inactive | inactive | 0.199 µM (active) | – | – | – | – | –
8 | N#CC(C#N)=NNc1ccc2cn[nH]c2c1 | > 11.4 µM | 1.21% | 1.26 µM (active) | -12% | > 46 µM | > 9.22 µM | inactive | inactive | – | – | – | – | – | 2.51 µM (active) | –
9 | O[C@H](CNc1ccccn1)c1ccccc1 | > 11.4 µM | 1.58% | inactive | 4.88% | > 46 µM | > 9.22 µM | inactive | inactive | – | 1.58 µM (active) | – | – | – | – | –
10 | Oc1ccc2ccccc2c1/C=C\c1ccc2c(Br)cc(Br)c(O)c2n1 | > 11.4 µM | -7.49% | 3.98 µM (active) | 1.04% | > 46 µM | > 9.22 µM | inactive | inactive | – | – | – | – | – | 2.51 µM (active) | –
11 | Clc1ccc(Cl)c(Nc2ccnc(SCc3ccccc3)n2)c1 | > 11.4 µM | 1.81% | 0.501 µM (active) | 0.24% | > 46 µM | > 9.22 µM | inactive | inactive | inactive | – | – | 5.01 µM (active) | – | – | -13.8%
12 | CC(C)[C@@H]1OC(=O)C=CC=CC=CC=CC=CC[C@@H](O)[C@H](C)[C@@H](O)C[C@H](O)C[C@H](O)C[C@H](O)C[C@H](O)C[C@H](O)C[C@H](O)C=C[C@@H]1C | > 11.4 µM | 1.06% | – | 8% | > 46 µM | > 9.22 µM | inactive | inactive | – | – | – | inactive | -2.1% [at 2.29 µM] | inactive | –
13 | Cc1cc(Cl)nc2ccc(Cc3ccc4nc(Cl)cc(C)c4c3)cc12 | > 11.4 µM | -7.81% | – | -4.37% | > 46 µM | > 9.22 µM | inactive | inactive | inactive | – | – | 0.501 µM (active) | -13.2% [at 2.29 µM] | – | –
14 | c1ccc2c[n+](Cc3ccnc4ccccc34)ccc2c1 | 8.58 µM (active) | 12.4% | – | -6.6% | > 46 µM | > 9.22 µM | inactive | inactive | inactive | 3.16 µM (active) | – | – | -21.8% [at 2.29 µM] | – | –
